For 15 compounds, Inhibition results are on record in ChEMBL document CHEMBL4513141, “CO-ADD screening of NIH (USA) - Clinical Collection” (2021).

The term Inhibition denotes the change of the read-out against control, counted positive when it falls.

One experiment deals with Staphylococcus aureus. Particulars: Concentration 20 uM; ASSAY_TEST Inhibition of Bacterial Growth; detection method Absorption (OD600); MEDIA CAMHB; plate type 384well; NBS; CORNING #3640; time 18 hr.
In another experiment the test system is Escherichia coli. Particulars: Concentration 20 uM; ASSAY_TEST Inhibition of Bacterial Growth; detection method Absorption (OD600); MEDIA CAMHB; plate type 384well; NBS; CORNING #3640; time 18 hr.

Measured potencies and affinities stand elsewhere.

As to `C[C@]12C[C@H](O)[C@H]3[C@@H](CCC4=CC(=O)CC[C@@]43C)[C@@H]1CC[C@@H]2C(=O)CO` [CORTICOSTERONE], the Inhibition in the experiment on Staphylococcus aureus came to 12.8%; in the experiment on Escherichia coli, 2.35%. Take `OC[C@H]1O[C@@H](Oc2cc(O)cc(/C=C/c3ccc(O)cc3)c2)[C@H](O)[C@@H](O)[C@@H]1O` [PICEID]: the values for the Inhibition with Staphylococcus aureus and in the experiment with Escherichia coli were 5.5% and 8.13%, respectively. Taken in the same sequence, the figures for `O=C(O[C@H]1[C@H](Oc2ccccc2COC(=O)C2(O)C=CCCC2=O)O[C@H](CO)[C@@H](O)[C@@H]1O)c1ccccc1` (some centres undefined) [TREMULACIN] were 15.86% and 0.23%. Take `CC12CC3CC(C)(C1)CC(N)(C3)C2.Cl` [MEMANTINE HYDROCHLORIDE]: the Inhibition with Staphylococcus aureus came to 17.71%; in the experiment on Escherichia coli, 5.88%. Regarding `CC[C@@]1(O)C(=O)OCc2c1cc1n(c2=O)Cc2cc3c(CN(C)C)c(O)ccc3nc2-1.Cl` [TOPOTECAN HYDROCHLORIDE], the Inhibition was 12.09% in the experiment on Staphylococcus aureus and 3.87% in the experiment with Escherichia coli. For the compound `CCC(=O)O[C@]1(C(=O)CCl)[C@@H](C)C[C@H]2[C@@H]3CCC4=CC(=O)C=C[C@]4(C)[C@@]3(F)[C@@H](O)C[C@@]21C` [CLOBETASOL PROPIONATE], the Inhibition is listed as -12.08% in the experiment on Staphylococcus aureus and -1.37% with Escherichia coli. Take `CC(c1cc2ccccc2s1)N(O)C(N)=O` (centres undefined) [ZILEUTON]: the values for the Inhibition with Staphylococcus aureus and in the experiment with Escherichia coli were -21.42% and 6.17%, respectively. In the case of `COc1cc(C)nc(-n2nc(C)cc2OC)n1` [EPIRIZOLE], the Inhibition in the experiment on Staphylococcus aureus is listed as 7.75%; in the experiment with Escherichia coli it was -0.13%. The like results for `Cl.O=c1n(CCCN2CCN(c3cccc(Cl)c3)CC2)nc2ccccn12` [TRAZODONE HYDROCHLORIDE] were, in that order, 11.44% and 0.18%. `O=C([O-])Cc1ccccc1Nc1c(Cl)cccc1Cl.[Na+]` [DICLOFENAC SODIUM]: in the experiment with Escherichia coli, the Inhibition was 7.01%. On to `Nc1ccc2cn[nH]c2c1`, for which the figures for the Inhibition in the experiment on Staphylococcus aureus and in the experiment with Escherichia coli were -30.24% and 5.89%, respectively.

With `Cl.O=C1c2c(O)ccc(O)c2C(=O)c2c(NCCNCCO)ccc(NCCNCCO)c21`, the Inhibition in the experiment with Staphylococcus aureus is recorded as -9.15%; in the experiment with Escherichia coli it was 4.04%. With `NC(=O)c1cccnc1` [NIACINAMIDE], the results for the Inhibition with Staphylococcus aureus and in the experiment on Escherichia coli were 11.51% and 3.02%, respectively. Take `O=C1c2c(O)cc(O)cc2O[C@H](c2ccc(O)c(O)c2)[C@@H]1O`: the Inhibition in the experiment on Staphylococcus aureus is on record as 15.43%; with Escherichia coli, -4.02%. For `CCC(C)(C)/N=C(\NC#N)Nc1cccnc1`, the results for the Inhibition with Staphylococcus aureus and in the experiment with Escherichia coli were 1.37% and -2.42%, respectively.
